Compound activity from PubChem BioAssay.
TTR transcr act = TTR transcription activation, primary screen; SH-SY5Y TTR promoter Gaussia luciferase, luminescence; 100% = recombinant luciferase protein wells; activation, % at 16.7 µM; 92,000 compounds, 1.3% hits; AID 1117267;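 active = activation above the mean of all tested compounds plus 3 SD, cut at about 9.5% in these data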;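 note: cells exposed to compounds for one day before reading; 0% = median of all test compound wells on the plate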
TTR inh HuH7 = decreases TTR transcription in HuH7 cells in activator counter-screen; shares compounds with TTR transcr act; HuH7 TTR promoter-Gaussia luciferase reporter, luminescence; inhibition, % at 16.7 µM; 1,100 compounds, 4% hits;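 active = average inhibition above the solvent-only control wells' mean plus 3 SD, cut at about 15% in these data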;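 note: 0% = cells with DMSO only and 100% = cells with inhibitor control FD; inhibitors lower well luminescence so higher value means more inhibition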
TTR act confirm = human TTR transcription activation, confirmation | shares compounds with TTR transcr act | SHSY5Y TTR promoter Gaussia luciferase, luminescence; 100% = purified Lucia enzyme wells, no cells | activation, % at 16.7 µM | 1,100 tested, under 10 active | AID 1117280;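 active = mean activation above a set limit taken from the earlier primary screen, cut at about 11% in these data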;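 note: 0% = DMSO-treated cells and 100% = recombinant Lucia luciferase without cells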
Active calls of the source: *. This excerpt belongs to a sample that is enriched for hits.

SMILES	TTR transcr act	others
CN(CC(=O)Nc1ccc(F)cc1)C(=O)COC(=O)CCN1C(=O)C2CC=CCC2C1=O (stereo not given)	1
Cc1c(C=Nc2ccc(S(=O)(=O)CCO)cc2)c(O)[nH]c(=O)c1C#N	0
CN1C(=O)CSc2ccc(NC(=O)N3CCc4ccccc43)cc21	-4
CCOc1cc2[nH]c(=S)n(CCC(=O)NCc3ccc(OC)cc3)c(=O)c2cc1OCC	26*	TTR inh HuH7=7;TTR act confirm=-1
COC(=O)[C@]12C[C@H](CC(=O)N3CCCCC3)C(=O)N(Cc3ccc(Cl)cc3Cl)C1=C[C@H](C1CCCC1)O[C@@H]2C	-1
COC(=O)c1cc(NC(=O)c2c(C)noc2C)ccc1N1CCOCC1	-1
CCOC(=O)[C@H]1[C@H]2COc3ccccc3[C@@H]2N2C(=O)c3ccc(Cl)cc3NC(=O)[C@@]12C	0
O=C(C1CC1)n1ccc2ccc(-c3ccc4ccn(Cc5ccccc5)c4c3)cc21	1
CCn1cc(S(=O)(=O)N2CCCC2)cn1	14*	TTR inh HuH7=-5;TTR act confirm=1
CCN1CCN(S(=O)(=O)c2ccc3c(c2)NC(=O)CS3)CC1	2
COc1ccccc1NC(=O)NC1(C)CCS(=O)(=O)C1 (stereo not given)	-1
O=C(COc1coc(CN2CCc3ccccc3C2)cc1=O)Nc1cccc(Cl)c1	-2
CCCc1nc2ccccc2n1C(C(=O)NC(C)(C)C)C1CC1 (stereo not given)	0
CCOC(=O)N1CCN(C(=O)COC(=O)c2ccc(N(C)C)cc2)CC1	0
CC(=O)c1ccc(N2C(=NC(=O)C3CCCO3)SC3CS(=O)(=O)CC32)cc1 (stereo not given)	-2
CNNC(=S)Nc1cccc(SC)c1	2
COC(=O)[C@]12C[C@H](CC(=O)NCc3cccs3)C(=O)N(Cc3cccc4ccccc34)C1=C[C@H](C(C)C)O[C@@H]2C1CC1	0
O=C(N[C@@H](Cc1ccccc1)C(=O)N1CCC2CCN(S(=O)(=O)c3ccccc3)CC21)[C@@H]1CCCN1 (stereo not given in full)	0
CCN(CC)CCCNC(=S)N(Cc1ccco1)Cc1cc2cc3c(cc2[nH]c1=O)OCCO3	1
Cc1ccc(-c2cc(C(=O)NC3CCCC3)no2)cc1	-2
CN1C(=O)C(O)(CC(=O)c2cccs2)c2ccccc21 (stereo not given)	18*	TTR inh HuH7=-10;TTR act confirm=-1
O=C(CC[C@H]1O[C@@H](n2ccc(=O)[nH]c2=O)[C@H](O)[C@@H]1O)N[C@H](Cc1ccccc1)C(=O)NC1CCCCC1	1
COc1ccccc1NC(=O)CCC(=O)Nc1ccccc1OC	9.9*
O=C(CN1C(=O)C(=O)N(Cc2ccco2)C1=O)c1c[nH]c2ccccc12	11*	TTR inh HuH7=-14;TTR act confirm=6
O=C(Cc1ccc2c(c1)OCO2)N1CCC(n2nc(-c3ccccc3)oc2=O)CC1	-1
SMILES	TTR transcr act	others
O=C(CC[C@H]1O[C@@H](n2ccc(=O)[nH]c2=O)[C@H](O)[C@@H]1O)N[C@@H](Cc1ccccc1)C(=O)NCc1ccccc1	15*	TTR inh HuH7=-9;TTR act confirm=-1
Cc1ccc(-c2nc3ccc(Br)cn3c2Cc2ccsc2)cc1	-1
COC(=O)c1cccc(Cn2ccc3ccc(-c4ccc5ccn(C(=O)c6ccccc6)c5c4)cc32)c1	0
COc1ccc(N2C(=O)C3C4C=CC(C4)C3C2=O)nn1 (stereo not given)	1
CC(C)c1ccccc1NC(=O)CCCC(=O)O	1
CCN1CCCC(NC(=O)c2scc3c2CCCC3)C1 (stereo not given)	0
COc1ccc2c(c1)N[C@@](CCNC=O)(c1[nH]c3ccccc3c1CCNC=O)C2=O	3
CCCCn1c(N)c(N(CC(C)C)C(=O)Cn2c(=O)oc3ccccc32)c(=O)[nH]c1=O	-1
COc1cccc(Sc2cc(N3CCOCC3)nc(-c3ccccc3)n2)c1	-2
O=C(NC(=S)N1CCN(c2ccc(F)cc2)CC1)c1ccccc1	-1
O=C(NC1CCCCCC1)c1cccc(S(=O)(=O)N2CCOCC2)c1	3
COC(=O)C[C@H]1CC[C@@H]2[C@H](COc3ccc(NC(=O)c4ccccc4OC)cc3C(=O)N2C)O1	-1
CCn1c(O)c(N=NC(=O)c2cccs2)c2ccccc21	0
Cc1ccc(NC(=S)N(C)N)cc1Cl	1
CCOC(=O)[C@@]12CCC3=C1N(CCC3)C(=O)[C@H](CC(=O)NCc1cccs1)C2	0
COc1ccc(NC(=O)CCc2nc(-c3ccccc3F)no2)cc1	9.9*	TTR inh HuH7=-17;TTR act confirm=0
CCOC(=O)c1c(C)oc2ccc(O)c(CN3CCCCC3)c12	23*	TTR inh HuH7=-7;TTR act confirm=0
COC(=O)c1ccc(NC(=O)c2cn(-c3cccc(C)n3)cn2)cc1	30*	TTR inh HuH7=-11;TTR act confirm=0
NC(=O)c1nsc(C(=O)N(CC(=O)NC2CCCC2)c2ccc(F)c(Cl)c2)c1N	17*	TTR inh HuH7=-26;TTR act confirm=0
CCOC(=O)[C@]12CCCC=C1N(Cc1ccc(OC)cc1)C(=O)[C@@H]2CC(=O)NCCc1ccccc1OC	-1
O=C(Nc1ccc(C(O)(C(F)(F)F)C(F)(F)F)cc1)c1ccccc1C(F)(F)F	6
O=C(Nc1ccc(F)cc1)c1ccccc1	-1
Cc1cc(/C=N/N2CCN(C)CC2)c(C)n1-c1ccccc1F	9.7*	TTR inh HuH7=-12;TTR act confirm=1
COC(=O)c1ccc(N2C(c3cc(OC)cc(OC)c3)=Cc3ccc(-c4ccc(C(N)=O)cc4)cc3C2CC(=O)C2CC2)cc1 (stereo not given)	1
CCOC(=O)[C@@]12CCC3=C1N(CCC3)C(=O)[C@H](CC(=O)NCCc1ccccc1OC)C2	-1
SMILES	TTR transcr act	others
O=C1N(c2ccccc2)CC2CC(c3ccccc3)N3CCCC123 (stereo not given)	4
COc1ccc(CCNC(=O)Cn2nnc(-c3ccccc3F)n2)cc1OC	-1
Cc1ccccc1C(=O)N1CCC(C(=O)NN2C(=O)NC3(CCC(C)CC3)C2=O)CC1 (stereo not given)	0
COc1cccc(NC(=O)CN2C(=O)NC(CCc3ccccc3)C2=O)c1 (stereo not given)	1
NC1(CO)COC(c2ccccc2)OC1 (stereo not given)	0
COc1ccc(O)c(/C=N/NC(=O)c2cc(=O)[nH]c3ccccc23)c1	0
Cc1ccc(S(=O)(=O)N2CCN(C(=O)Cn3cnc4c3c(=O)n(C)c(=O)n4C)CC2)cc1C	1
O=C(CN1C(=O)CCSc2ccc(S(=O)(=O)N3CCCC3)cc21)NCc1ccccc1Cl	3
NS(=O)(=O)c1ccc2nc(NC(=O)Nc3ccc(F)cc3)sc2c1	-2
CCOC(=O)Cc1csc(Nc2ccc(Cl)cc2)n1	-1
COC(=O)[C@@H](Cc1ccccc1)NC(=O)/C=C/[C@H]1O[C@@H](n2cnc3c(NC(=O)c4ccccc4)ncnc32)[C@H](O)[C@@H]1O	2
CCC(=O)N(C)C[C@H]1Oc2cc(Br)ccc2S(=O)(=O)N([C@@H](C)CO)C[C@H]1C	15*	TTR inh HuH7=-11;TTR act confirm=0
O=C(O)CCc1nc(-c2cccs2)no1	-1
Cc1cc(=O)[nH]c(SCC(=O)Nc2nonc2C)n1	-1
CC(=O)O[C@H](COc1c2ccoc2cc2oc(=O)ccc12)C(C)(C)O	-1
Cc1cc(C(=O)NNC(=O)Nc2ccc(Cl)cc2)no1	0
CC1(c2ccc(OC(F)F)cc2)NC(=O)N(CC(=O)Nc2ccc3c(c2)OCO3)C1=O (stereo not given)	-2
O=C(/C=C/c1ccc([N+](=O)[O-])cc1)N(c1ccccn1)C1CCCCC1	5
CCCC(=O)NNC(=O)c1ccoc1C	17*	TTR inh HuH7=-9;TTR act confirm=-1
